Here are results for 40 compounds from PubChem BioAssay (NCI).

“And” between values parts separate entries of the source, which are not always exact repeats. Equal entries are not always repeated. This is part of a sample that, as a whole, favours compounds with a hit. Of some 83,000 tested, about 20% had one in any assay.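 Step 1: grow cells in 96-well plates. Step 2: add test compound at a single concentration. Step 3: incubate 48 h. Step 4: record percent growth.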 The source made the active and inactive calls. The calls were made as follows: active = growth percent below 10; inactive = the rest.

In the experiment the test system is HL-60(TB) leukemia. In words: NCI-60 one-dose screen, 48 h (100 = growth as untreated, 0 = no growth, -100 = all killed). As to conditions: 10 µM unless noted.
With `COCCc1ccc(OCC(O)CNC(C)C)cc1` (stereo not given), the growth was 94.2% (inactive).
For the compound `Cc1cc(Cl)c2c(Cl)ccc(Cl)c2n1`, the growth was 96.2% (inactive).
Regarding `COc1ccc(NC(=O)c2sc3nc(C)c(C(=O)/C=C/c4cccc(OC)c4)cc3c2N)cc1`, the growth is 33.6% (inactive).
On to `O=C(/C=C/c1ccc[nH]1)c1ccc(-n2ccc(C(F)(F)F)n2)cc1`, for which the growth was -18.4% (active).
Then `CCn1nc(-c2ccccn2)c2cccnc2c1=S`, with 37.4% (inactive).
Then `OC(c1ccccc1)C(NC(Cc1ccccc1)c1ccccc1)c1ccccc1` (stereo not given), with 112% (inactive); and `S=c1ccc2ccccc2[nH]1`, with 85.3% (inactive) and 97.6% (inactive).
For the compound `COc1ccc(NC(=O)c2cc(OC)c(OC)c(OC)c2)cc1O`, the growth is 32.5% (inactive).
Then `COc1ccc(-c2n[nH]nc2-c2cc(OC)c3c(c2OC)OCO3)cc1`, with -23.2% (active); and `COc1cc(-c2cc(=O)oc3cc(O)ccc23)cc(OC)c1OC`, with 86.3% (inactive).
Then `COc1cc(-c2nn(C)nc2-c2cc3ccccc3s2)cc(OC)c1OC`, with -3.84% (active); and `COc1ccccc1S(=O)Nc1ccccc1` (stereo not given), with 91.5% (inactive); and `Cc1ccccc1CNc1ccc(N2CCOCC2)cc1`, with 102% (inactive).
Consider `C/C(=N\NC(=O)c1ccncc1)c1ccccc1O`, for which the growth is 5.87% (active) and 2.85% (active).
Then `COc1ccc2nc(Cl)cc(C)c2c1`, with 89.3% (inactive) and 9.88% (active).
In the case of `COc1cccc(C(=O)NNc2nc(N3CCOCC3)nc(N3CCN(C(c4ccccc4)c4ccccc4)CC3)n2)c1`, the growth was 76.4% (inactive).
Under `COc1ccc2c(Nc3ccc(NS(C)(=O)=O)cc3)c3ccccc3nc2c1` stands -8.29% (active); under `O=C1C=C(C(O)c2ccc(O)cc2)C(=O)c2ccccc21` (stereo not given), 98.4% (inactive); under `O=C(OCc1ccccc1)c1ccccc1`, 132% (inactive) and 98.4% (inactive).
Take `COc1cccc(C2=NN(C(C)=O)C(c3cc(OC)c(OC)c(OC)c3)C2)c1` (stereo not given): the growth was -17.8% (active).
Then `Oc1cccnc1CN1CCOCC1`, with 94% (inactive) and 88.5% (inactive); and `O=[N+]([O-])c1ccc(/C=N\NC(=S)Nc2ccc(F)cc2)cc1`, with 114% (inactive) and 82.5% (inactive); and `O=[N+]([O-])c1ccc(Nc2nc(NCCN3CCOCC3)ncc2[N+](=O)[O-])cc1`, with 102% (inactive).
Consider `COc1ccc(-c2nn(-c3ccccc3)cc2/C=C2/SC(=S)N(C)C2=O)cc1`, for which the growth was 95.8% (inactive).
Under `Cc1cc(O)c2c(c1O)C(=O)C13C(=C2O)C(=O)C2C(O)C1C1C(O)C3C(=O)C3=C(O)c4c(O)cc(C)c(O)c4C(=O)C321` (stereo not given) stands -19.7% (active); under `CCCCCCNC(=O)Oc1ccc(/C(=C(/CC)Cc2ccccc2)c2ccc(OCCN(CC)CC)cc2)cc1`, 55.2% (inactive); under `CCOC(=O)c1cc(C(=O)c2ccc(OC)c(OC)c2)n2ccc(-c3ccccn3)cc12`, 110% (inactive).
Under `Cc1nnc(-n2c(O)cc(=O)n(-c3ccccc3)c2=S)nc1/C=C/c1ccc(N(C)C)cc1` stands 7.92% (active); under `COc1ccc(/C=C(/C#N)n2nnc3cccc(F)c32)cc1`, -9.75% (active); under `CN(C)c1ccc(Cc2ccc(N(C)C)cc2Cl)c(Cl)c1`, 5.92% (active).
`CC1=NC2=CC=CC3=NC(C(Cl)(Cl)Cl)=NC(=N1)N23`: the growth was 25.2% (inactive).
As to `O=c1[nH]c2ccccc2cc1-c1nc2ccc(Cl)cc2[nH]1`, the growth was -26.1% (active).
As to `CCCCCCCCCCCCSC(=NC)NC`, the growth is -37.6% (active) and 38.4% (inactive).
Regarding `C#CCn1cc(C=C2C(=O)NC(=S)NC2=O)c2cc(Cl)ccc21`, the growth is -4.45% (active).
Under `CO/N=C(/C)c1ccc(NC(=O)CSc2nnc(-c3ccncc3)n2-c2ccccc2)cc1` stands 86% (inactive).
Then `COc1cc(C2CC(c3ccc(Nc4nc(NCCO)nc(N5CCOCC5)n4)cc3)=NN2c2cc(Cl)cc(Cl)c2)cc(OC)c1OC` (stereo not given), with 44.9% (inactive); and `O=[N+]([O-])c1ccc(Oc2cccnc2)c([N+](=O)[O-])c1`, with -10.1% (active); and `OC(c1ccccn1)C(O)c1ccccn1` (stereo not given), with 97.3% (inactive).
In the case of `O=C(O)CCCCSc1ncnc2nc[nH]c12`, the growth is 103% (inactive).
As for `Cc1ccc(C(O)C2=CC(=O)c3ccccc3C2=O)cc1` (stereo not given), the growth was 92.1% (inactive).
